Laboratory results reported in ChEMBL document CHEMBL1157539, “Thousands of chemical starting points for antimalarial lead identification” (Nature, 2010).

Columns and labels:
Assay type in all cases: functional
Plasmodium falciparum [1] = assay: GSK_TCMDC: Inhibition of Plasmodium falciparum 3D7 in whole red blood cells, using parasite LDH activity as an index of growth. Test compounds present at 2uM
Plasmodium falciparum [2] = assay: GSK_TCMDC: Inhibition of Plasmodium falciparum Dd2 in whole red blood cells, using parasite LDH activity as an index of growth. Test compounds present at 2uM
HepG2 = assay: GSK_TCMDC: Percent inhibition of human HepG2 cell line. Test compounds present at 10uM.

CCNc1cc(C(=O)N[C@@H](Cc2ccccc2)[C@H](O)CNC2CCC(C)(C)C2)cc(N2CCCCS2(=O)=O)c1.Cl (stereo partly specified)
Inhibition (Plasmodium falciparum [1]): 96% | Inhibition (Plasmodium falciparum [2]): 98% | Inhibition (HepG2): 3%

CCCCCc1ccc(N2C(N)=NC(N)=NC2(C)C)cc1.Cl
Inhibition (Plasmodium falciparum [1]): 95% | Inhibition (Plasmodium falciparum [2]): 1% | Inhibition (HepG2): 59%

CC(C)(C)c1ccc(NC(=O)c2ccc(CN3CCCN(Cc4cccc(F)c4)CC3)cc2)cc1.O=C(O)C(F)(F)F
Inhibition (Plasmodium falciparum [1]): 90% | Inhibition (Plasmodium falciparum [2]): 8% | Inhibition (HepG2): 51%

Fc1ccc(CN2CCN(c3ncnc4cc(-c5ccccc5)sc34)CC2)cc1
Inhibition (Plasmodium falciparum [1]): 82% | Inhibition (Plasmodium falciparum [2]): 82% | Inhibition (HepG2): 7%

O=C(Cc1c[nH]cn1)Nc1cccc(-c2cccc(-c3nc4ccccc4[nH]3)c2)c1
Inhibition (Plasmodium falciparum [1]): 97% | Inhibition (Plasmodium falciparum [2]): 60% | Inhibition (HepG2): 24%

COc1ccc2nccc([C@@H](O)CN3CCC(NC(=O)COc4nc(SCc5ccc(F)cc5)nc5c4CCC5)CC3)c2c1
Inhibition (Plasmodium falciparum [1]): 96% | Inhibition (Plasmodium falciparum [2]): 78% | Inhibition (HepG2): 29%

CCC(CC)n1cc2c(ccc3nc(N)nc(N)c32)n1
Inhibition (Plasmodium falciparum [1]): 91% | Inhibition (Plasmodium falciparum [2]): 0% | Inhibition (HepG2): 61%

C=C[C@]1(C)C[C@@H](OC(=O)c2n[nH]c3ccccc3c2=O)[C@]2(C)[C@H](C)CC[C@]3(CCC(=O)[C@H]32)[C@@H](C)[C@@H]1O
Inhibition (Plasmodium falciparum [1]): 96% | Inhibition (Plasmodium falciparum [2]): 84% | Inhibition (HepG2): 0%

CN1CCC(C(=O)N(Cc2ccc(-c3ccc(CNCCc4ccc(S(C)(=O)=O)cc4)cn3)cc2)Cc2cccc(F)c2)CC1.O=C(O)C(F)(F)F
Inhibition (Plasmodium falciparum [1]): 98% | Inhibition (Plasmodium falciparum [2]): 90% | Inhibition (HepG2): 10%

COc1ccc2nccc(NC(=O)C3(O)CCC(NCc4ncc5c(c4Cl)OCCO5)CC3)c2n1.Cl (stereo unspecified)
Inhibition (Plasmodium falciparum [1]): 83% | Inhibition (Plasmodium falciparum [2]): 59% | Inhibition (HepG2): 21%

Oc1ccc(-c2cc(-c3ccc(O)cc3)nc(-c3ccccc3)n2)cc1
Inhibition (Plasmodium falciparum [1]): 96% | Inhibition (Plasmodium falciparum [2]): 97% | Inhibition (HepG2): 0%

COc1ccc2nccc([C@@H](O)CN3CCC(NCc4nc5c(cc4Cl)OCC(=O)N5)C(F)C3)c2c1.Cl (stereo partly specified)
Inhibition (Plasmodium falciparum [1]): 84% | Inhibition (Plasmodium falciparum [2]): 29% | Inhibition (HepG2): 4%

CCc1c(C(=O)NC2CCC(N3CCC(c4ccccc4C)CC3)CC2)[nH]c2ccc(OC)cc12 (stereo unspecified)
Inhibition (Plasmodium falciparum [1]): 100% | Inhibition (Plasmodium falciparum [2]): 100% | Inhibition (HepG2): 78%

O=C(c1cc(-c2ccccc2)n[nH]1)N1CCN(S(=O)(=O)c2ccc(Cl)s2)CC1
Inhibition (Plasmodium falciparum [1]): 88% | Inhibition (Plasmodium falciparum [2]): 81% | Inhibition (HepG2): 9%

CN(C)Cc1c(O)ccc2oc(Cc3ccccc3)cc12.Cl
Inhibition (Plasmodium falciparum [1]): 99% | Inhibition (Plasmodium falciparum [2]): 94% | Inhibition (HepG2): 0%

CC(C)N(Cc1ccc(-c2ccc(C(F)(F)F)cc2)cc1)C(=O)Cn1c(CCc2cccc(F)c2F)cc(=O)c2ccc(CCCN3CCCCC3)cc21.O=C(O)C(O)C(O)C(=O)O
Inhibition (Plasmodium falciparum [1]): 100% | Inhibition (Plasmodium falciparum [2]): 82% | Inhibition (HepG2): 99%

COc1ccc(CNC2CCN(C)CC2)cc1-c1ccc(S(=O)(=O)NCCc2ccccn2)c(C)c1.O=C(O)C(F)(F)F
Inhibition (Plasmodium falciparum [1]): 96% | Inhibition (Plasmodium falciparum [2]): 91% | Inhibition (HepG2): 7%

CC(=O)c1cc(N2CCOCC2)ccc1N
Inhibition (Plasmodium falciparum [1]): 91% | Inhibition (Plasmodium falciparum [2]): 43% | Inhibition (HepG2): 7%

CC(C)NCC(=O)Nc1cccc(C(=O)Nc2cccc(C(F)(F)F)c2)c1
Inhibition (Plasmodium falciparum [1]): 97% | Inhibition (Plasmodium falciparum [2]): 89% | Inhibition (HepG2): 6%

COc1ccc(Nc2ncc3c(-c4cccc(NC(=O)CC(C)C)c4)c[nH]c3n2)cc1OC
Inhibition (Plasmodium falciparum [1]): 100% | Inhibition (Plasmodium falciparum [2]): 71% | Inhibition (HepG2): 37%

CN(C)c1ccc(CN2CCCC(CNC(=O)c3ccc(-c4cccc(C(F)(F)F)c4)s3)C2)cc1.O=C(O)C(F)(F)F (stereo unspecified)
Inhibition (Plasmodium falciparum [1]): 89% | Inhibition (Plasmodium falciparum [2]): 37% | Inhibition (HepG2): 32%

Cc1ccccc1CNc1ccc2nc(N)nc(N)c2c1
Inhibition (Plasmodium falciparum [1]): 100% | Inhibition (Plasmodium falciparum [2]): 90% | Inhibition (HepG2): 59%

O=C(O)C(F)(F)F.c1cc(-c2ccc(CNCCCN3CCOCC3)cc2)cc(-c2nc3ccccc3[nH]2)c1
Inhibition (Plasmodium falciparum [1]): 100% | Inhibition (Plasmodium falciparum [2]): 0% | Inhibition (HepG2): 26%

O=C(c1cccc(-c2noc(C(F)(F)F)n2)c1)N1CCN(C(=O)c2ccc3cc[nH]c3c2)CC1
Inhibition (Plasmodium falciparum [1]): 94% | Inhibition (Plasmodium falciparum [2]): 85% | Inhibition (HepG2): 15%

CCCCCCN(C(=O)OCc1ccccc1)C1CCN(C(=O)OC(C)(C)C)CC1C(=O)OCC (stereo unspecified)
Inhibition (Plasmodium falciparum [1]): 96% | Inhibition (Plasmodium falciparum [2]): 96% | Inhibition (HepG2): 9%

CN(C)CCCOc1ccc(-c2nc(-c3ccc4c(c3)CCC4=NO)c(-c3ccncc3)[nH]2)cc1.Cl
Inhibition (Plasmodium falciparum [1]): 96% | Inhibition (Plasmodium falciparum [2]): 63% | Inhibition (HepG2): 68%

Cl.Oc1ccc2ccccc2c1CNC1CCCCCC1
Inhibition (Plasmodium falciparum [1]): 83% | Inhibition (Plasmodium falciparum [2]): 33% | Inhibition (HepG2): 9%

CCCN1CCN(CC(O)CNC(=O)Nc2ccc(Br)cc2)CC1.O=C(O)C(F)(F)F (stereo unspecified)
Inhibition (Plasmodium falciparum [1]): 100% | Inhibition (Plasmodium falciparum [2]): 100% | Inhibition (HepG2): 10%

CNc1c2c(nc3ccc(NC(=O)CCCCCCc4ccccc4)cc13)CCCC2.Cl
Inhibition (Plasmodium falciparum [1]): 100% | Inhibition (Plasmodium falciparum [2]): 82% | Inhibition (HepG2): 0%

CSc1cccc(Nc2nc3ccc(S(=O)(=O)NCC(C)C)cc3n2C(C)C(C)C)c1 (stereo unspecified)
Inhibition (Plasmodium falciparum [1]): 93% | Inhibition (Plasmodium falciparum [2]): 91% | Inhibition (HepG2): 3%

Cc1cc(N[C@@H](CC(C)C)C(=O)NCCCOC(C)C)nc(NCCc2ccc(F)cc2)n1.O=C(O)C(F)(F)F
Inhibition (Plasmodium falciparum [1]): 87% | Inhibition (Plasmodium falciparum [2]): 19% | Inhibition (HepG2): 5%

Cc1nc2c(c([O-])c1Cl)-c1ccc(Oc3cccc(C(F)(F)F)c3)cc1C2=O.[Na+]
Inhibition (Plasmodium falciparum [1]): 94% | Inhibition (Plasmodium falciparum [2]): 95% | Inhibition (HepG2): 25%
